Bioassay records as filed in PubChem BioAssay.
Only some compounds are listed: those with a hit (about 14% of all), similar ones and a draw of the others.
HCMV inh: human cytomegalovirus inhibition. HFF cells, HCMV-luciferase reporter, 72 h; stronger effect = lower value. activity change, negative = inhibition, % at 57.5 µM. 410,000 compounds, 4.5% hits. AID 1259415; in the data active = activity change below about -60%; inconclusive = no clear call, values can overlap the other calls; inactive = above about -39%
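Luciferase read-out from HCMV-luciferase-infected HFFs (MOI 1 PFU/cell) 72 h post infection at 37C; compounds added after 16 h cell attachment; activity normalized between buffer-only basal and Salinomycin (10uM) inhibitor controls.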
MARV entry inh: Marburg virus entry inhibition; Marburg virus pseudotyped entry inhibition, cell reporter; Potency, µM (highest dose often 37.8 µM), without a hit: at the top dose activity change, negative = inhibition, hits mostly inhibitors; 300,000 compounds, 1.8% hits; AID 540276; calls by dose curve; tested in HEK293 cells; note: potency is the fitted concentration of half-maximal effect
Pf growth 48h: P. falciparum growth inhibition at 48 hours (one generation). P. falciparum luciferase growth in erythrocytes, 48 h. Potency, µM (series often up to 28.7 µM), without a hit: at the highest dose activity change, negative = inhibition, usual class: inhibitors. 310,000 compounds, 5.9% hits. AID 504832; note: potency is the fitted concentration of half-maximal effect
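Erythrocytes infected with P. falciparum carrying an integrated firefly luciferase reporter (2% hematocrit, 0.1% parasitemia final) were exposed to compounds in RPMI 1640 with 0.5% Albumax at 37 C, 5% CO2. Growth inhibition was scored as reduced luminescence.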
HCV inh: inhibitors of hepatitis C virus infection. Huh7.5.1 HCVcc-Cre infection, luciferase reporter, 44 h. Potency, µM (doses to about 41.8 µM), without a hit: top-dose activity change, negative = inhibition, most hits filed as inhibitors. 340,000 compounds, 3.4% hits; note: potency is the fitted concentration of half-maximal effect
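Infectious HCV cell culture screen: compound-treated cells (1,000/well, pre-plated 4 h) are infected with HCVcc-Cre at roughly 0.5 moi and grown 44 h. Infection is quantified by luciferase signal after 15 min substrate incubation at room temperature.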
Lassa entry inh: Lassa virus entry inhibition. Potency, µM (doses to about 37.9 µM), for inactives: at the highest dose activity change, negative = inhibition, actives largely listed as inhibitors. 300,000 compounds, 1.2% hits. AID 540256. Lassa virus pseudotype entry inhibition, cell reporter; calls by dose curve; tested in HEK293 cells; note: potency is the fitted concentration of half-maximal effect; nearly all actives have a fitted effect of over 50% in size
Pf growth 96h: P. falciparum growth inhibition at 96 hours | Potency, µM (highest dose often 28.7 µM), inactives show at the highest dose activity change, negative = inhibition, usual class: inhibitors | AID 504834 | P. falciparum luciferase reporter growth, 96 h | 320,000 compounds, 6.9% hits; note: potency is the fitted concentration of half-maximal effect
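Delayed-death screen, second-generation endpoint: infected erythrocytes, 2% hematocrit, 0.05% parasitemia final; 96 hours at 37 C, 5% CO2; luciferase detection reagent; luminescence decrease equals reduced growth.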
The depositor's hits bear a star; ? = inconclusive; / = no result shown; [ ] = dose if it differs, or a comment. Unless noted, calls come from the whole dose curve; as a rule, active = well fitted inhibition curve with a large enough effect; inconclusive = small, poorly fitted or top-dose-only effect, or another doubt; inactive = no such curve, though single readings can be large or run the other way. % is set by controls: 0 for no effect and ±100 for the full control effect.

SMILES	HCMV inh	MARV entry inh	Pf growth 48h	HCV inh	Lassa entry inh	Pf growth 96h
CN1CCN(c2nc3c(c(=O)[nH]c(=O)n3C)n2CCCSc2ncccn2)CC1	22	1%	0%	10%	7%	13µM*
CC(C)c1onc(C(=O)NCc2ccc(Cl)cc2)c1[N+](=O)[O-]	17	-3%	?	-5%	-14%	-9%
CCCCC(=O)O[C@]1(C(=O)CO)CCC2C3CCC4=CC(=O)CCC4(C)C3C(O)CC21C (stereo partly specified)	/	/	-8%	/	/	?
Cc1ccc(S(=O)(=O)N2CCN(C(=O)c3ccco3)CC2)c(C)c1	?	/	-4%	3%	/	10µM*
C[C@H](CO)N1C[C@H](C)[C@@H](CN(C)Cc2ccccc2)Oc2ccc(NC(=O)CCCCCC(=O)Nc3ccccc3N)cc2C1=O	-31	/	/	?	/	/
CCOC(=O)c1c(NC(=O)COC(=O)c2ccc(O)cc2)sc(C(=O)N(C)C)c1C	0	/	12µM*	?	/	?
CC(C)C[C@H]1COc2cc(Br)ccc2S(=O)(=O)N1Cc1ccc(Cl)cc1	16	?	/	/	/	/
O=C(Nc1cccc(Cl)c1)NN(c1ccccc1)C1CCS(=O)(=O)C1 (stereo unspecified)	-9	/	/	/	/	/
Cc1cccc(N2CCN(S(=O)(=O)c3ccc(-c4cnc(C5CC5)o4)cc3)CC2)c1C	-17	/	/	/	?	/
COc1ccc(NS(=O)(=O)c2ccc3c(c2)Cc2ccccc2-3)cn1	-14	-22%	25%	2.8µM*	-9%	56%
COC(=O)c1cc2c(C)[nH]c(C)c2cc(C(=O)OC)c1=O	-16	13%	16%	8%	1%	-1%
Cc1c(CC(=O)NCCc2ccc(Cl)cc2)c(=O)oc2c(C)c3occ(C(C)(C)C)c3cc12	-68*	11%[46.1 µM]	/	/	14%[46.1 µM]	/
CCCC1=Nc2cc(C(=O)NCCCN3CCN(C)CC3)ccc2Sc2ccccc21	0	/	?	?	/	?
COc1ccc(NC(=O)c2ccc(C)cc2Cl)c([N+](=O)[O-])c1	34	?	102%	-9%	-1%	3.7µM*
COc1ccc2c(c1OC)C(=O)N1c3ccccc3C(=O)N(c3ccccc3)C21 (stereo unspecified)	-4	?	13µM*	?	-16%	10µM*
Cn1c(CCNC(=O)c2ccco2)nc2cc(NS(=O)(=O)c3ccc(Cl)cc3)ccc21	-3	-17%	?	-21%	-1%	9.3µM*
COC(=O)c1[nH]c2ccc(Br)cc2c1NC(=O)CN1CCCCC1CCO (stereo unspecified)	-30	-21%[46.1 µM]	?	?	13%	5.2µM*
C[C@]12C=CC(=O)C=C1CC[C@@H]1C2[C@@H](O)C[C@@]2(C)C1CC[C@]2(O)C(=O)COC(=O)CCC(=O)O (stereo partly specified)	22	1%	-16%[0.00184 µM]	0%	?	25%
CCCCn1cnc2c(c(-c3ccccc3)c(-c3ccccc3)n2Cc2ccco2)c1=N	-15	-35%	4.1µM*	-23%	-20%	2.3µM*
CC(=O)c1cccc(NS(=O)(=O)c2cc3c(cc2C)NC(=O)CO3)c1	22	-24%[46.1 µM]	17%	-16%	-10%[46.1 µM]	15µM*
CNc1ccc(Br)cc(C(=O)/C=C/c2ccc(OC)cc2)c1=O	3	-17%	4%	34%	-15%	19%
CCOc1cccc(NC(=O)C2CC(=O)N(CC)C(=Nc3ccc(F)cc3)S2)c1 (stereo unspecified)	-1	?	/	/	-21%[46.1 µM]	/
CN(C)CCOC(=O)c1cccc(Br)c1	-26	?	/	6%	2%	75%
CCOc1ccccc1Nc1sc(C(=O)c2ccc(Cl)cc2)c(N)c1S(=O)(=O)c1ccccc1	20	/	/	/	?	/
CCC(CC)C(=O)Nc1nnc(SCc2cc(=O)n3cccc(C)c3n2)s1	49	/	/	/	-12%[46.1 µM]	/
CC(=O)Nc1ccc(S(=O)(=O)Nc2ccc3c(c2)OCCO3)cc1Cl	-88*	-29%[46.1 µM]	7%	?	-14%[46.1 µM]	13%
CN1CCN(C2=C(NS(=O)(=O)c3ccccc3)C(=O)c3ccccc3C2=O)CC1	/	/	4.1µM*	-16%	/	?
